Experimental findings from PubChem BioAssay (NCI) are described below.

The panel holds about 79,000 compounds, 15% with a hit somewhere; the sample as a whole holds those more often. Unmarked numbers belong to inactive results. Activity calls are given as the source filed them. Rule as the data show it: active = growth inhibition above about 70%; inactive = the rest.

Assay [1] can be described thus: NCI Yeast Anticancer Drug Screen. Data for the rad50 strain (AID 155).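 Also: 0% = growth of vehicle-only cultures of the same strain.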 As to conditions: S. cerevisiae rad50 strain growth inhibition, stronger effect = higher value. Put shortly: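 Yeast carrying a defined DNA repair defect were exposed to test compounds, and growth was compared with vehicle-treated controls to give percent inhibition.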
The nature of assay [2]: NCI Yeast Anticancer Drug Screen. Data for the mec2-1 strain (AID 157). As to conditions: S. cerevisiae mec2-1 strain, stronger effect = higher value. The gist of the method: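 Yeast mec2-1 mutant treated with compound. Readout: growth inhibition vs vehicle controls.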
The nature of assay [3]: NCI Yeast Anticancer Drug Screen. Data for the sgs1 mgt1 strain (AID 161).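 Also: 0% = growth of cultures given vehicle only.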 As to conditions: S. cerevisiae sgs1 mgt1 strain, stronger effect = higher value. Put shortly: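 Mutant yeast exposed to compound; growth scored against vehicle-only wells.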
A short description of assay [4]: NCI Yeast Anticancer Drug Screen. Data for the cln2 rad14 strain (AID 165).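 Also: 0% = growth equal to vehicle treated cultures.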 As to conditions: S. cerevisiae cln2 rad14 strain, stronger effect = higher value. Put shortly: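 cln2 rad14 yeast strain; compound exposure; growth inhibition read vs vehicle controls.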
Assay [5] in a line: NCI Yeast Anticancer Drug Screen. Data for the bub3 strain (AID 167). As to conditions: S. cerevisiae bub3 mutant strain, stronger effect = higher value. The gist of the method: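 Compounds were applied to a genetically altered yeast strain carrying a cell-cycle control defect. Growth inhibition was scored against vehicle-treated controls.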
Assay [6] is described as follows: NCI Yeast Anticancer Drug Screen. Data for the mlh1 rad18 strain (AID 175). As to conditions: S. cerevisiae mlh1 rad18 strain growth inhibition, stronger effect = higher value. Put shortly:
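Yeast w/ defined DNA-repair lesions; compound exposure; growth vs vehicle controls → % inhibition.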

The mark [7] stands for this setting: at 5.0 µM (retest, dose inferred, filed as 0.5).
Setting [8] is: at 50.0 µM (retest, dose inferred, filed as 5.0).

In the case of `O=C(CSc1nnc(Cc2ccccc2)o1)Nc1cccc(Cl)c1`, the growth inhibition in assay [1] (setting [7]) was -20%; in assay [1] (setting [8]) it was 91% (active); in assay [1] (at 50.0 µM), 77% (active); in assay [2] (setting [7]) it was 14%; in assay [2] (setting [8]) it was 85% (active); in assay [2] (at 50.0 µM), 70% (active). The growth inhibition in assay [3] (setting [7]) was -2%; in assay [3] (setting [8]), 86% (active); in assay [3] (at 50.0 µM), 82.2% (active); in assay [4] (setting [7]), 24%; in assay [4] (setting [8]), 91% (active); in assay [4] (at 50.0 µM), 78% (active). Further, the growth inhibition is 1% in assay [5] (setting [7]); 95% (active) in assay [5] (setting [8]); 77.5% (active) in assay [5] (at 50.0 µM); 9% in assay [6] (setting [7]); 93% (active) in assay [6] (setting [8]); 78.8% (active) in assay [6] (at 50.0 µM).
For the compound `COc1ccc2c(c1)[n+]([O-])c(C(N)=O)c(N)[n+]2[O-]`, the growth inhibition in assay [1] (setting [7]) is 23%; in assay [1] (setting [8]) it was 100% (active); in assay [1] (at 50.0 µM), 99.4% (active); in assay [2] (setting [7]), 14%; in assay [2] (setting [8]), 100% (active); in assay [2] (at 50.0 µM), 99.5% (active). Also, the growth inhibition in assay [3] (setting [7]) was 17%; in assay [3] (setting [8]) it was 99% (active); in assay [3] (at 50.0 µM), 99.3% (active); in assay [4] (setting [7]), 31%; in assay [4] (setting [8]) it was 98% (active); in assay [4] (at 50.0 µM) it was 99.1% (active). Further, the growth inhibition in assay [5] (setting [7]) was 40%; in assay [5] (setting [8]), 99% (active); in assay [5] (at 50.0 µM) it was 98.4% (active); in assay [6] (setting [7]), 42%; in assay [6] (setting [8]) it was 99% (active); in assay [6] (at 50.0 µM), 99.2% (active).
For the compound `CC(C)CCN(CCC(C)C)C(=S)Nc1ccccc1`, the growth inhibition in assay [1] (setting [7]) was -13%; in assay [1] (setting [8]), 87% (active); in assay [1] (at 50.0 µM), 92.7% (active); in assay [2] (setting [7]) it was 6%; in assay [2] (setting [8]), 93% (active); in assay [2] (at 50.0 µM), 89.2% (active). Also, the growth inhibition was -20% in assay [3] (setting [7]); 89% (active) in assay [3] (setting [8]); 86.8% (active) in assay [3] (at 50.0 µM); -22% in assay [4] (setting [7]); 89% (active) in assay [4] (setting [8]); 90.8% (active) in assay [4] (at 50.0 µM). The growth inhibition in assay [5] (setting [7]) is -7%; in assay [5] (setting [8]), 94% (active); in assay [5] (at 50.0 µM), 92% (active); in assay [6] (setting [7]), -7%; in assay [6] (setting [8]), 94% (active); in assay [6] (at 50.0 µM) it was 92.5% (active).
Take `CN1C/C(=C\c2ccccc2)C(=O)C(c2ccccc2)C1` (configuration not stated): the growth inhibition in assay [1] (setting [7]) was -1%; in assay [1] (setting [8]) it was 94% (active); in assay [1] (at 50.0 µM), 1.9%; in assay [2] (setting [7]), 0%; in assay [2] (setting [8]), 95% (active); in assay [2] (at 50.0 µM) it was 19.9%. The growth inhibition in assay [3] (setting [7]) is 0%; in assay [3] (setting [8]) it was 96% (active); in assay [3] (at 50.0 µM), 28.8%; in assay [4] (setting [7]) it was 1%; in assay [4] (setting [8]) it was 94% (active); in assay [4] (at 50.0 µM), -20.6%. Further, the growth inhibition in assay [5] (setting [7]) is -7%; in assay [5] (setting [8]), 95% (active); in assay [5] (at 50.0 µM) it was 77.2% (active); in assay [6] (setting [7]), -1%; in assay [6] (setting [8]), 95% (active); in assay [6] (at 50.0 µM), 31.4%.
As to `COc1ccc(-c2cc(-c3ccco3)c(C#N)c(=S)n2C2OC(CO)C(O)C(O)C2O)cc1` (configuration not stated), the growth inhibition in assay [1] (setting [7]) is -8%; in assay [1] (setting [8]), 1%; in assay [1] (at 50.0 µM) it was 5.1%; in assay [2] (setting [7]), 3%; in assay [2] (setting [8]), -12%; in assay [2] (at 50.0 µM), 4.3%. The growth inhibition was -1% in assay [3] (setting [7]); -3% in assay [3] (setting [8]); -15.2% in assay [3] (at 50.0 µM); 15% in assay [4] (setting [7]); 16% in assay [4] (setting [8]); 30.1% in assay [4] (at 50.0 µM). The growth inhibition was 2% in assay [5] (setting [7]); 7% in assay [5] (setting [8]); -3% in assay [5] (at 50.0 µM); 10% in assay [6] (setting [7]); 20% in assay [6] (setting [8]); 4.1% in assay [6] (at 50.0 µM).
For the compound `CCCCCCCCCC(=O)CC(=O)c1c(O)cccc1O`, the growth inhibition was 33% in assay [1] (setting [7]); 83% (active) in assay [1] (setting [8]); 86% (active) in assay [1] (at 50.0 µM); 20% in assay [2] (setting [7]); 92% (active) in assay [2] (setting [8]); 90.3% (active) in assay [2] (at 50.0 µM). The growth inhibition in assay [3] (setting [7]) was 52%; in assay [3] (setting [8]), 96% (active); in assay [3] (at 50.0 µM), 90.5% (active); in assay [4] (setting [7]) it was 22%; in assay [4] (setting [8]), 83% (active); in assay [4] (at 50.0 µM), 88.9% (active). Further, the growth inhibition in assay [5] (setting [7]) was 42%; in assay [5] (setting [8]), 94% (active); in assay [5] (at 50.0 µM), 87.3% (active); in assay [6] (setting [7]), 40%; in assay [6] (setting [8]), 95% (active); in assay [6] (at 50.0 µM), 86.2% (active).
With `CCCCC(O)CCCC`, the growth inhibition in assay [1] (setting [7]) is 13%; in assay [1] (setting [8]), 17%; in assay [1] (at 50.0 µM) it was 4.55%; in assay [2] (setting [7]), 14%; in assay [2] (setting [8]), 18%; in assay [2] (at 50.0 µM), 8.65%. Moreover, the growth inhibition was -5% in assay [3] (setting [7]); 9% in assay [3] (setting [8]); 15.8% in assay [3] (at 50.0 µM); 3% in assay [4] (setting [7]); 13% in assay [4] (setting [8]); 22.2% in assay [4] (at 50.0 µM). Further, the growth inhibition is 43% in assay [5] (setting [7]); 91% (active) in assay [5] (setting [8]); 64.2% in assay [5] (at 50.0 µM); 31% in assay [6] (setting [7]); 25% in assay [6] (setting [8]); -7.1% in assay [6] (at 50.0 µM).
As for `O=CC(I)=C(c1ccccc1)c1ccccc1`, the growth inhibition in assay [1] (setting [7]) is 21%; in assay [1] (setting [8]) it was 21%; in assay [1] (at 50.0 µM), 88.8% (active); in assay [2] (setting [7]), 13%; in assay [2] (setting [8]), 13%; in assay [2] (at 50.0 µM), 92.3% (active). The growth inhibition is 9% in assay [3] (setting [7]); 9% in assay [3] (setting [8]); 86.4% (active) in assay [3] (at 50.0 µM); 4% in assay [4] (setting [7]); 4% in assay [4] (setting [8]); 89.8% (active) in assay [4] (at 50.0 µM). Further, the growth inhibition was -2% in assay [5] (setting [7]); -2% in assay [5] (setting [8]); 89.5% (active) in assay [5] (at 50.0 µM); 21% in assay [6] (setting [7]); 21% in assay [6] (setting [8]); 86.3% (active) in assay [6] (at 50.0 µM).
Turning to `O=C1C(Br)=C(C2CCCCC2)C(=O)c2ccccc21`, the growth inhibition was 54% in assay [1] (setting [7]); 99% (active) in assay [1] (setting [8]); 101% (active) in assay [1] (at 50.0 µM); 59% in assay [2] (setting [7]); 100% (active) in assay [2] (setting [8]); 99.7% (active) in assay [2] (at 50.0 µM). Besides, the growth inhibition in assay [3] (setting [7]) was 78% (active); in assay [3] (setting [8]) it was 99% (active); in assay [3] (at 50.0 µM), 99.6% (active); in assay [4] (setting [7]), 20%; in assay [4] (setting [8]) it was 99% (active); in assay [4] (at 50.0 µM) it was 100% (active). For the same compound, the growth inhibition was 24% in assay [5] (setting [7]); 100% (active) in assay [5] (setting [8]); 99.5% (active) in assay [5] (at 50.0 µM); 83% (active) in assay [6] (setting [7]); 99% (active) in assay [6] (setting [8]); 99.2% (active) in assay [6] (at 50.0 µM).
